In PubChem BioAssay AID602428 (Sanford-Burnham Center for Chemical Genomics, 2012):
The campaign covered roughly 2,500 compounds. About 980 (39%) were called active. Only a sample is shown. Values without a mark were called inactive.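 How the source made its calls: active means mean inhibition at 5 µM reaching about 45% (limit read from the data); inactive means the rest.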

Assay: blockers of Gli reporter signaling – single concentration, luciferase luminescence, Sufu-KO-LIGHT cells, confirmation (AID 602428);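 further: plate controls were DMSO-treated cells for no effect and wells lacking cells for full effect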
Conditions: at 5 µM, stronger effect = higher value

Question: For `NC(N)=Nc1nc(-c2ccccc2)c2cc(Cl)ccc2n1`, which inhibition is on record?
Answer: Its inhibition is 31.6%.

Question: Which inhibition does the source give for `Cc1cc(NC(=O)c2cccc(N3C(=O)CCC3=O)c2)no1` here?
Answer: Its inhibition is 20.1%.

Question: For `C=CCC1(CC=C)CCCN1C(=O)c1cc(COc2ccc(-n3cncn3)cc2)on1`, which inhibition is on record?
Answer: Its inhibition is 78.5% (active).

Question: Which inhibition does the source give for `CCOC(=O)c1cnc(-n2nc(C)cc2C)nc1NNc1cc(C)nc(-c2ccccc2)n1` here?
Answer: Its inhibition is 53.6% (active).

Question: For `C=CCNC(=S)/N=c1/ccccn1Cc1ccccc1`, which inhibition is on record?
Answer: The inhibition was 50.8% (active).

Question: With `O=C(O)c1ccc(N/N=C/c2ccc3ncccc3c2)cc1` as the compound, how does the inhibition read?
Answer: The inhibition was 61.1% (active).

Question: Which inhibition does the source give for `c1ccc(-n2nnnc2N2CCOCC2)cc1` here?
Answer: The inhibition was 6.89%.

Question: For `CC(=O)/C(=N\Nc1ccc(Cl)cc1Cl)Sc1cccc2cccnc12`, which inhibition is on record?
Answer: The inhibition was 57.7% (active).

Question: For `Cc1ccc(O)c(NC(=O)COc2cc(C)ccc2C)c1`, which inhibition is on record?
Answer: The inhibition was 76.8% (active).

Question: With `CN(c1ccc2nc3ccccc3c(=O)n2n1)C1CCCCC1` as the compound, how does the inhibition read?
Answer: The inhibition was 79.3% (active).

Question: For `CCN(CC)S(=O)(=O)c1ccc(Cl)c(C(=O)NC(C)C(c2cccs2)N2CCCC2)c1` (configuration not stated), which inhibition is on record?
Answer: Its inhibition is 15.2%.

Question: For `CN1C(CC(=O)Nc2ccc(Br)cc2)c2ccccc2CC1(C)C` (configuration not stated), which inhibition is on record?
Answer: Its inhibition is 11.3%.

Question: Which inhibition does the source give for `CCc1ccc(C2C(C#N)=C(N)N(N3CCOCC3)C3=C2C(=O)CC(C)(C)C3)s1` (configuration not stated) here?
Answer: The inhibition was 7.97%.

Question: Which inhibition does the source give for `Cc1ccc(S(=O)(=O)N(Cc2cc3ccccc3[nH]c2=O)CC2CCCO2)cc1` (configuration not stated) here?
Answer: Its inhibition is 21.7%.

Question: Which inhibition does the source give for `O=C(c1cc(Cl)cc(Cl)c1)N1CCC(=O)N(C(COCc2ccccc2)Cc2ccccc2)CC1` (configuration not stated) here?
Answer: Its inhibition is 7.41%.

Question: For `COc1ccc(NS(=O)(=O)c2ccc(NC(C)=O)cc2)cc1OC`, which inhibition is on record?
Answer: Its inhibition is 51.5% (active).

Question: Which inhibition does the source give for `COc1ccccc1/C=C/CN1CCC(CO)(Cc2ccccc2)CC1` here?
Answer: Its inhibition is 12.3%.

Question: Which inhibition does the source give for `O=C1/C(=C/c2ccc(F)cc2)SC(=S)N1NS(=O)(=O)c1ccccc1` here?
Answer: Its inhibition is 15.2%.

Question: With `Cc1cc(C(=O)CSc2nc(N)cc(=O)[nH]2)c(C)n1-c1cccc(F)c1` as the compound, how does the inhibition read?
Answer: Its inhibition is 55.4% (active).

Question: With `COC(=O)Cc1[nH]n(-c2nc3ccccc3s2)c(=O)c1C(C)=Nc1ccc(OC)cc1` as the compound, how does the inhibition read?
Answer: Its inhibition is 91.5% (active).

Question: With `Cc1ccc(NC(=S)Nc2ccc(F)cc2)cc1` as the compound, how does the inhibition read?
Answer: Its inhibition is -13.7%.

Question: Which inhibition does the source give for `CC(=O)Nc1ccc(NC(=O)c2ccc3c(c2)C(=O)N(c2ccccc2C)C3=O)cc1` here?
Answer: The inhibition was 28.9%.

Question: For `CCOc1ccc(-n2c(O)c(/C=N/c3ccnn3Cc3ccncc3)c3ccccc3c2=O)cc1`, which inhibition is on record?
Answer: The inhibition was 28%.

Question: Which inhibition does the source give for `Cc1ccc(NC(=O)CN(C)CC(=O)Nc2cccc(F)c2)cc1[N+](=O)[O-]` here?
Answer: Its inhibition is 67.8% (active).

Question: For `CC1(C)CC2CC(C)(CN2c2ncnc3ccc(Br)cc23)C1` (configuration not stated), which inhibition is on record?
Answer: The inhibition was 41.5%.

Question: For `CC1(C)CC(=O)c2c(n(S(=O)(=O)c3ccccc3)c3ccc(NS(=O)(=O)c4ccccc4)cc23)C1`, which inhibition is on record?
Answer: Its inhibition is 19.1%.

Question: For `CSc1ncccc1C(=O)Nc1nc2ccc(F)cc2s1`, which inhibition is on record?
Answer: Its inhibition is 79.4% (active).

Question: With `COc1ccc2nc(SCC(=O)Nc3c(C)cc(C)cc3C)[nH]c2c1` as the compound, how does the inhibition read?
Answer: The inhibition was 23.1%.

Question: For `CC1CC2=C(CC1/C=N/NC(N)=S)C(C)(C)CCC2` (configuration not stated), which inhibition is on record?
Answer: The inhibition was 49.3% (active).

Question: For `O=[N+]([O-])c1ccc(N2CCN(CC(O)COc3ccccc3)CC2)cc1` (configuration not stated), which inhibition is on record?
Answer: Its inhibition is 27.5%.

Question: For `NS(=O)(=O)c1ccc(CCNC(=O)CCCn2c(SCC(=O)N3CCCC3)nc3ccsc3c2=O)cc1`, which inhibition is on record?
Answer: The inhibition was 8.32%.

Question: Which inhibition does the source give for `O=C(Nc1ccnn1C1CCN(C/C=C/c2ccc(F)cc2)CC1)C1CCCC1` here?
Answer: Its inhibition is 21.9%.

Question: Which inhibition does the source give for `CC(C)OCC(O)CN1CCN(C(c2ccccc2)c2ccccc2)CC1` (configuration not stated) here?
Answer: The inhibition was 10.4%.

Question: With `O=C(CN1C(=O)c2ccccc2S1(=O)=O)N1CCc2ccccc21` as the compound, how does the inhibition read?
Answer: Its inhibition is 57.7% (active).

Question: For `Cc1nonc1C1CCCN1C(=O)c1cc(COc2cccc(C(F)(F)F)c2)on1` (configuration not stated), which inhibition is on record?
Answer: The inhibition was 26.7%.

Question: Which inhibition does the source give for `COc1ccccc1CNC(=O)C1CCN(c2nc3ccccc3o2)CC1` here?
Answer: The inhibition was 25.9%.

Question: For `Cc1ccc(-c2nc(CSCC(=O)NC3CCN(Cc4ccccc4)CC3)c(C)o2)cc1`, which inhibition is on record?
Answer: The inhibition was 23.9%.

Question: With `C=CCOc1nc2c(c(=O)n(C)c(=O)n2C)n1Cc1ccc(Cl)cc1Cl` as the compound, how does the inhibition read?
Answer: Its inhibition is 50.9% (active).

Question: Which inhibition does the source give for `CN(C)CCN(C(=O)C1CCCCC1)c1nc2cc3c(cc2s1)OCO3` here?
Answer: Its inhibition is 14.1%.

Question: With `Nc1ccc(C(=O)N2CCN(S(=O)(=O)c3ccc(Cl)cc3)CC2)cc1[N+](=O)[O-]` as the compound, how does the inhibition read?
Answer: Its inhibition is 17.8%.

Question: With `Cc1ccc(C)c(S(=O)(=O)N2CCN(c3ncnc4sccc34)CC2)c1` as the compound, how does the inhibition read?
Answer: The inhibition was 54% (active).

Question: For `CCCOc1ccccc1C1CC(=O)Nc2cc3c(cc21)OCO3` (configuration not stated), which inhibition is on record?
Answer: Its inhibition is 52.9% (active).

Question: With `C=CCn1c(SCC(=O)CC(=O)OCC)nc2cc(C(=O)N3CCC(C(N)=O)CC3)ccc2c1=O` as the compound, how does the inhibition read?
Answer: The inhibition was 20.4%.

Question: For `CN(C)C(CNC(=O)Cc1ccc([N+](=O)[O-])cc1)c1ccccc1` (configuration not stated), which inhibition is on record?
Answer: The inhibition was 16.5%.

Question: Which inhibition does the source give for `Cc1nn(C)c(Cl)c1CN1CCC(n2nccc2NC(=O)C2CCCC2)CC1` here?
Answer: The inhibition was 14%.

Question: Which inhibition does the source give for `CC[n+]1c(C)n(-c2ccccc2)c2ccc(NC(C)=O)cc21` here?
Answer: The inhibition was 80.2% (active).

Question: With `COc1ccc(Cn2c(-c3ccc(Cl)cc3)c[n+]3ccccc23)cc1` as the compound, how does the inhibition read?
Answer: Its inhibition is 63.2% (active).
